Test [1] in a line: Viability qHTS for spleen associated tyrosine kinase inhibitor (SYKi) naive MV4-11 cells (AID 1963823). Note: nearly all actives have a fitted effect of over 40% in size. Note: potency is the fitted concentration of half-maximal effect. In a few lines:
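In this viability screen, compounds acted on SYK inhibitor naive MV4-11 cells for three days (72 hr, 37 C). Remaining viable cells were measured by CellTiter-Glo luminescence following a 10 min room-temperature development.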
(In qHTS, concentration-response curves come from the screen itself.)

Test [2] can be described thus: Cellular viability qHTS for adrenocortical cancer (ACC) cell line SW-13 (AID 1963989).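 Note: cells grown in serum-free medium with ITS supplement; % is set by controls: 0 for no effect and ±100 for the full control effect; nearly all actives have a fitted effect of over 65% in size.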 As to conditions: SW-13 ACC cells viability, CellTiter-Glo, 48 h; activity (max response): active compounds read low. The gist of the method:
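Here, serum-free SW-13 cultures were dosed up to 46 uM. Following 48 h, ATP-dependent luminescence (CellTiter-Glo) reported viable cells, and logistic modeling produced IC50 values.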

Test [3] is described as follows: Quantitative highthroughput screen to assess conditional lethalithy of NOMO1 cells grown in Human Plasma-Like Medium with dialyzed fetal bovine serum (HPLM+ds) (AID 1963878).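 For Viability: 100% = DMSO wells and 0% = empty wells on each plate.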 Note: nearly all actives have a fitted effect of over 35% in size. Note: potency is the fitted concentration of half-maximal effect. The gist of the method:
(§1)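 Each medium arm—HPLM with 10% dialyzed FBS, or RPMI1640 with 5 mM glucose and 10% untreated or dialyzed FBS—was screened against an 11-point, 3-fold compound titration for 48 h at 37 °C, with CellTiter-Glo luminescence as endpoint.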

The nature of test [4]: Quantitative highthroughput screen to assess conditional lethalithy of P12 Ichikawa cells grown in Human Plasma-Like Medium with dialyzed fetal bovine serum (HPLM+ds) (AID 1963879). Note: series mostly up to about 46 µM; nearly all actives have a fitted effect of over 35% in size. As to conditions: Potency: viability. The gist of the method: as §1
A short description of test [5]: Quantitative highthroughput screen to assess conditional lethalithy of P12 Ichikawa cells grown in RPMI1640 with untreated serum (RPMI+s) (AID 1963881).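 Note: series mostly up to about 46 µM; 100% = DMSO wells and 0% = empty wells without cells; nearly all actives have a fitted effect of over 35% in size.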 To be noted: Potency: viability. The gist of the method:
as §1

Test [6] is described as follows: Cellular viability qHTS for adrenocortical cancer (ACC) cell line NCI-H295R (AID 1963990).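 Note: 0% = DMSO only wells and -100% = full killing with cytotoxic reference compound; nearly all actives have a fitted effect of over 60% in size.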 In a few lines:
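Viability of NCI-H295R after 48 h of treatment (final up to 46 uM) measured through cellular ATP luminescence.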

Test [7] is described as follows: Quantitative highthroughput screen to assess conditional lethalithy of SEM cells grown in RPMI1640 with dialyzed fetal bovine serum (RPMI+ds) (AID 1963884).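 Note: series mostly up to about 46 µM; 100% = DMSO control wells and 0% = empty wells without cells; nearly all actives have a fitted effect of over 35% in size.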 The gist of the method: as §1

Here are results for eleven compounds from PubChem BioAssay (NCATS).

Each structure is given as a SMILES string. Values joined by “and” are separate entries in the source; they are usually repeats but may differ in a detail not shown here. Identical values can stand only once. Inconclusive results are not listed. Unmarked numbers belong to inactive results. Active and inactive are the calls of the source. Calls come from the whole dose curve; as a rule, active = well fitted curve in the direction sought with a large enough effect; inconclusive = small, poorly fitted or top-dose-only effect, or another doubt; inactive = no such curve, though single readings can be large; an effect the other way counts as inactive or inconclusive.

As to `CN1CCN(c2ccc([N+](=O)[O-])c3no[n+]([O-])c23)CC1`, the Potency in test [1] was 8.33 µM (active). Besides, the activity (max response) in test [2] is 1.98%.
Regarding `CC(=O)Nc1ccc(OC[C@](C)(O)C(=O)Nc2ccc([N+](=O)[O-])c(C(F)(F)F)c2)cc1`, in test [1], the Potency was 16.6 µM (active). Besides, the Potency result in test [3], in test [4], in test [5] and in test [6] was “inactive” each time. The activity (max response) in test [2] is 0.634%.
Turning to `C#C[C@]1(O)C=C[C@H]2[C@@H]3CCC4=CC(=O)CC[C@@H]4[C@H]3CC[C@@]21CC`, the Potency entry in test [1] was “inactive”. Also, the activity (max response) in test [2] is -4.27% and 2.85%.
Consider `Oc1c(Br)cc(Br)cc1Br`, for which the Potency entry in test [1] and in test [6] was “inactive” throughout. The activity (max response) in test [2] is 8.39%.
Regarding `CC(=O)OCC1=C(C(=O)O)N2C(=O)[C@@H](N)[C@H]2SC1`, the Potency entry in test [1] and in test [6] was “inactive” throughout. Also, the activity (max response) in test [2] was 5.22%.
On to `O=C(CCl)c1ccc(Cl)cc1Cl`, for which the Potency entry in test [1] was “inactive”. Further, the activity (max response) in test [2] was -3.67%.
Taken in the same sequence, the figures for `CC[C@H]1C[C@H]2[C@@H]3CCC4=CC(=O)CC[C@@H]4[C@H]3CC[C@]2(C)[C@H]1O` were 18.8 µM (active) and -16.6%.
Consider `O=C(O)c1ccc2[nH]cc(CCCCN3CC=C(c4ccccc4)CC3)c2c1`, for which, in test [1], the Potency was 9.44 µM (active). For the same compound, in test [2], the activity (max response) is -1.83%. The Potency entry in test [6] is “inactive”.
Taken in the same sequence, the figures for `C[N+]1(CCC(C(N)=O)(c2ccccc2)c2ccccc2)CCCCC1` were “inactive”, 8.34% and “inactive”.
Taken in the same sequence, the figures for `CC(=O)[C@H]1CC[C@H]2[C@@H]3CC[C@H]4C[C@](C)(O)CC[C@]4(C)[C@H]3CC[C@]12C` were “inactive”, 7.79% and “inactive”.
Consider `CCCC[N+]1(C)[C@H]2CC(OC(=O)[C@H](CO)c3ccccc3)C[C@H]1[C@H]1O[C@H]12` (some centres undefined), for which the Potency entry in test [1], in test [5], in test [7] and in test [6] was “inactive” each time. In addition, the Potency in test [3] is 11.8 µM (active).
